Experimental data published in the supplement of paper PMC13380429.

System: Vero E6 infected with SARS-CoV-2
Experiment: inhibition of SARS-CoV-2 cytopathic effect; higher = more antiviral protection, active = above 15
Conditions: 48 h

Measured: inhibition of SARS-CoV-2 cytopathic effect

COc1ccc(C(=O)Nc2c(Cl)cncc2Cl)cc1OC1CCCC1 [piclamilast]
inactive: 1 nM -1.88% | 8.33 nM -0.22% | 100 nM 0.16% | 833.33 nM -2.24% | 10000 nM -0.91%

CCOC(=O)[C@@H](N)Cc1ccc(-c2cc(O[C@H](c3ccc(Cl)cc3-n3ccc(C)n3)C(F)(F)F)nc(N)n2)cc1 [telotristat-ethyl]
inactive: 1 nM -0.32% | 8.33 nM 2.88% | 100 nM -1.08% | 833.33 nM 4.77% | 10000 nM 2.26%

CCOC(CN1CCN(CC(C)C(=O)c2ccccc2)CC1)c1ccccc1 (stereo not given) [eprazinone]
inactive: 1 nM -5.33% | 8.33 nM -3.53% | 100 nM -2.2% | 833.33 nM 1.64% | 10000 nM 0.89%

C(=C\c1ccccc1)/CN1CCN(CCOC(c2ccccc2)c2ccccc2)CC1
inactive: 1 nM -2.82% | 8.33 nM 0.59% | 100 nM -0.97% | 833.33 nM 0.92% | 10000 nM 4.63%

CN(C)CCc1c[nH]c2ccc(C[C@H]3COC(=O)N3)cc12 [zolmitriptan]
inactive: 1 nM -2.55% | 8.33 nM 2.01% | 100 nM -1.58% | 833.33 nM -2.13% | 10000 nM -2.93%

CCC1(C)CC(=O)NC(=O)C1 [bemegride]
inactive: 1 nM -1.73% | 8.33 nM -2.18% | 100 nM -2.05% | 833.33 nM 1.29% | 10000 nM -2.8%

CN1CCc2nc(C(=O)N[C@@H]3C[C@@H](C(=O)N(C)C)CC[C@@H]3NC(=O)C(=O)Nc3ccc(Cl)cn3)sc2C1 [edoxaban]
inactive: 1 nM -1.16% | 8.33 nM -1.57% | 100 nM -1.51% | 833.33 nM -3.37% | 10000 nM -1.69%
